The list is not random: actives were taken first. Their share in the collection is about 4.9%.
Beta cell apopt = blocks beta cell apoptosis; INS-1E cytokine-induced death, ATP luminescence, 48 h; percent of positive-control rescue, neutral wells zero; protection from apoptosis, % (concentration not given with the values); 300,000 tested, 0.8% active;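 active = Every replicate reaches about 75%, or at least half do and their mean reaches it too, limit read from the data; inconclusive = At least half of replicates reach the limit but their mean does not; inactive = Under half of replicates reach the limit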;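 also: 0% = cytokine-treated negative control wells and 100% = positive control rescue; higher means more ATP so stronger rescue from cytokine killing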
Calb FLC = C. albicans growth modulation with fluconazole; C. albicans CaCi-2 (fluconazole-resistant clinical isolate) + fluconazole, Alamar Blue growth, 48 h; growth inhibition, % (no concentration beside the values); 300,000 tested, 0.57% active; AID 1979;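 active = growth inhibition above about 58% in most replicates, limit read from the data, passing the limit was not always enough; inconclusive = exactly half the replicates above a set limit; inactive = most replicates below a set limit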;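 also: all wells also contain fluconazole at 8 µg/ml as a sub-toxic cotreatment; 0% = median of DMSO wells and 100% = median of geldanamycin control wells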
PP5 primary = inhibitors of human protein phosphatase 5 (PP5); purified PP5c, OMFP substrate fluorescence; AID 1987; inhibition, % at 6.7 µM; 320,000 tested, 0.18% active;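 active = inhibition above the campaign's mean inhibition across all tested compounds plus 3 SD, cut at about 9.5% in these data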;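 also: 0% = DMSO only and 100% = 100 µM cantharidin control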
CSC inhib = cancer stem cell inhibition; cancer stem cell-like cells viability, luminescence; AID 2717; 300,000 tested, 1.1% active; inhibition, % at 7.5 µM; in the data active = inhibition above about 75%; inconclusive = no clear call, values can overlap the other calls; tested in HMLE shEcad cells
Mdm2 MdmX PPI = human Mdm2/MdmX binding inhibition | SaOS-2 split-luciferase Mdm2/MdmX complementation, luminescence | inhibition, % at 8 µM | 330,000 tested, 3% active | AID 485346;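 active = inhibition of at least 50% at 8 µM in the primary screen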
PP1 inh = counter-screen for PP5 inhibitors: inhibitors of human PP1-alpha. inhibition, % at 6.7 µM. 320,000 tested, 0.9% active. purified PP1alpha, OMFP fluorescence;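 active = inhibition above the mean inhibition of all tested compounds plus 3 SD, computed separately for each screening campaign, cut at about 15% in these data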
Target sequence (P62136 whole entry, looked up): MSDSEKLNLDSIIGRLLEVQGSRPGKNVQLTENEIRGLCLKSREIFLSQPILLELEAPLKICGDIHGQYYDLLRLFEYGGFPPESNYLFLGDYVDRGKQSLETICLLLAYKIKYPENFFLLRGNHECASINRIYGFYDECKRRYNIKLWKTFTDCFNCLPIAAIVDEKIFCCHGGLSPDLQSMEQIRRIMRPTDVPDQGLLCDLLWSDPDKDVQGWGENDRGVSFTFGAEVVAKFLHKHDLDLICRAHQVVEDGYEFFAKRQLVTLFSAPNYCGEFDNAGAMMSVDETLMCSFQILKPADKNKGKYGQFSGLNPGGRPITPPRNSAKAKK
Mdm2-MdmX conf = human Mdm2/MdmX binding inhibition, confirmed; shares compounds with Mdm2 MdmX PPI; luminescent assay; inhibition, % at 8 µM; 10,000 tested, 55% active; in the data active = inhibition above about 40%
FLuc counter = full-length luciferase inhibition in Mdm2/MdmX counter-screen. shares compounds with Mdm2 MdmX PPI. SaOS-2 full-length luciferase counterscreen, luminescence. inhibition, % at 8 µM. 6,200 tested, 77% active;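 active = mean inhibition at 8 µM reaching about 37%, which flags the compound as non-specific, limit read from the data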;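 also: p53-null SaOS-2 cells with luciferase driven by a doxycycline-inducible promoter; compound on cells about two nights before reading with doxycycline added after day one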
* hit, by the source's call; u = inconclusive; x = not tested or not shown.

SMILES	Beta cell apopt	Calb FLC	PP5 primary	CSC inhib	Mdm2 MdmX PPI	PP1 inh	Mdm2-MdmX conf	FLuc counter
COc1cc(OC)c2c(-c3cccc(-c4ccc(F)c(Cl)c4)c3)cc(=O)oc2c1	x	x	x	x	72*	x	61*	43*
Cc1ccc(-c2cc(-c3ccccc3[N+](=O)[O-])[nH]n2)c(O)c1	-3	36	4	-8	-77	2	x	x
O=C(CN(c1ccc(Cl)cc1)S(=O)(=O)c1ccc(Cl)c([N+](=O)[O-])c1)NCCc1ccccc1	11	-4	0	58	30	-2	x	x
COc1ccc(CN(C2CC2)S(=O)(=O)c2ccccc2Br)cc1	x	x	x	x	51*	x	0	x
COC(=O)c1ccc(CNC(=O)Cn2cnc3c(NCc4ccccc4)ncnc32)cc1	x	x	x	x	27	x	x	x
COc1ccc(S(=O)(=O)N/N=C(/C)c2ccncc2)cc1	-4	4	1	-2	13	-2	x	x
Cn1c(C(=O)NCc2ccccc2)cc2oc3ccccc3c21	3	14	2	38	88*	3	87*	32
Oc1cccc(C2c3[nH]c4ccccc4c3CCN2Cc2ccoc2)c1 (stereo not drawn)	-5	4	2	-1	-2	-4	x	x
COc1ccc(-c2noc(CSc3nc4sc(C)c(C)c4c(=O)n3-c3ccccc3)n2)cc1	5	-19	-1	11	44	-1	x	x
COC(=O)[C@H](C)NC(=O)NCc1ccccc1	3	5	0	-5	2	-5	x	x
Cn1c(C(=O)NCCCN2CCN(c3ccccc3F)CC2)cc2c(=O)n(C)c3ccccc3c21	0	10	4	3	58*	-3	28	x
O=C1C=C(Nc2ccccc2)c2ccccc2C1=O	x	-4	x	x	53*	x	30	x
CN(C)c1nc(SCCOC(=O)c2ccccc2)nc(N(C)C)n1	-7	-2	2	-6	-2	-2	x	x
Cc1ccc(-c2nnn3c2nc(NCCc2ccc(S(N)(=O)=O)cc2)c2ccccc23)cc1	8	1	0	-2	48	4	x	x
O=C(N/N=C/c1cccs1)c1cccc(NC(=O)c2ccc(Cl)cc2)c1	67	17	-1	u	57*	1	3	x
CCn1ncc(CN2CCCC(C(=O)Nc3cccc(-c4cc5ccccc5[nH]4)c3)C2)c1C (stereo not drawn)	-2	3	2	20	59*	-3	12	x
Cc1cc(C)c2nc(N(CCCN(C)C)C(=O)c3ccc4c(c3)CCCC4)sc2c1	x	10	1	-1	77*	4	34	x
COc1ccc(-c2oc3ncn(CCN4CCOCC4)c(=N)c3c2-c2ccc(OC)cc2)cc1	48	43	2	43	57*	5	38	49*
C(=N\Nc1nc2ccccc2[nH]1)/c1ccccc1	12	-4	0	-4	-37	-8	x	x
COCCNC(=O)C1(C(F)(F)F)CC(CCCO)CCCO1 (stereo not drawn)	-6	-6	1	0	4	-6	x	x
Cc1noc(C)c1C(=O)Nc1nnc(CC(C)C)s1	0	9	-1	-10	2	-5	x	x
CC(=O)c1ccc(NC(=O)[C@@H]2CCCN2C(=O)OC(C)(C)C)cc1	-4	0	0	-6	-33	0	x	x
CC(C)(C)n1nnnc1C(c1ccc(C(F)(F)F)cc1)N(Cc1ccccc1)Cc1ccco1 (stereo not drawn)	117*	19	2	-13	77*	1	-4	x
O=C(O)c1c(C(=O)O)c(-c2ccc(Br)cc2)n2c1CSC2	0	1	-1	-18	-15	5	x	x
O=C(CCNS(=O)(=O)c1ccccc1)N1CCN(c2ccccc2F)CC1	5	-5	1	13	14	-6	x	x
SMILES	Beta cell apopt	Calb FLC	PP5 primary	CSC inhib	Mdm2 MdmX PPI	PP1 inh	Mdm2-MdmX conf	FLuc counter
COc1ccc(N(Cc2cc(=O)[nH]c3ccccc23)C(=O)CCl)cc1	-27	17	2	57	100*	-3	79*	63*
Cc1cc(C(=O)N/N=C/c2cc(Br)cc(Br)c2OC(=O)c2cccc(F)c2)n[nH]1	97*	-8	4	u	51*	-3	64*	43*
CCN(CCNC(=O)C1CCN(Cc2nc(-c3ccc(Cl)cc3)oc2C)CC1)c1ccccc1	x	u	3	40	51*	6	54*	48*
CC(C)C(=O)N[C@H]1CCC2C3CC=C4C[C@@H](O)CC[C@]4(C)C3CC[C@@]21C (stereo partly drawn)	2	x	x	-12	2	x	x	x
COc1ccc(C2c3ccc4ccccc4c3Oc3ncn(CCN(C)C)c(=N)c32)cc1 (stereo not drawn)	7	25	4	16	91*	2	43*	64*
Cc1ccc(S(=O)(=O)N[C@H](C(=O)OCC(=O)N2N=C(c3ccc(Cl)cc3)CC2c2ccco2)C(C)C)cc1 (stereo partly drawn)	3	14	0	-19	36	0	x	x
Cc1cc(C)nc(SCc2ccc(C(=O)N/N=C/c3ccco3)cc2)n1	-4	8	0	-24	24	-1	x	x
CCCCCCn1c2c(c(=N)c3c1CCC3)CCC2	109*	-4	-1	25	67*	-2	60*	39*
CCCCc1ccc(C2C3=C(CC(C)(C)CC3=O)NC3=C2C(=O)c2ccccc23)cc1 (stereo not drawn)	-2	-1	2	26	55*	4	23	x
CS(=O)(=O)c1ccc(C(=O)OCC(=O)Nc2cccnc2Cl)cc1[N+](=O)[O-]	-27	x	x	71	38	x	x	x
C/C(=N/OC(=O)c1ccccc1)c1oc(C)nc1C	2	3	-1	-8	-6	-3	x	x
O=[N+]([O-])c1cc(S(=O)(=O)NCCCN2CCOCC2)ccc1Cl	-7	3	2	8	8	2	x	x
COc1ccccc1Nc1nc(N)nc(CCl)n1	-12	-16	0	-6	72*	-2	68*	54*
C=CCC[C@@H](Cc1ccc(F)cc1)C(=O)OC[C@@H](Cc1c[nH]c2ccccc12)NC(=O)[C@H](CC=C)CC(=O)N[C@H](CO)Cc1ccccc1	9	x	x	x	76*	x	25	x
O=C(C[C@@H]1C/C=C/CC[C@@H](Cc2ccc(F)cc2)C(=O)OC[C@H](Cc2ccccc2)NC1=O)N[C@H](CO)Cc1ccccc1	6	x	x	x	-7	x	x	x
COc1ccccc1C(CCNCc1ccccc1)c1ccc(OC(C)C)cc1 (stereo not drawn)	23	-1	2	58	61*	10	36	x
COc1ccc(CN([C@H](CO)CC(C)C)S(=O)(=O)N(Cc2ccccc2)[C@H](CO)CC(C)C)cc1	19	x	x	x	62*	x	19	x

Screening data: PubChem BioAssay, several laboratories
